Assay [1] addresses Retinoic acid receptor alpha (Homo sapiens) (UniProt P10276). Description: ATG_DR5_RAR_CIS: Attagene CIS-FACTORIAL HepG2 Assay for human Retinoic Acid Receptor Alpha (RARE), DR5 submotif (AID 2282934; active = hit-call score of the fitted dose curve at least 0.9, where 1 is the maximum; inactive = score below 0.9). The conditions noted are these: HepG2 Attagene cis-factorial RARE DR5 reporter, mRNA; actives raise or lower the signal. The method in brief: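 Reporter transcripts from a DR5-regulated unit, measured via RT-PCR plus capillary electrophoresis, reflect endogenous RAR activity in transiently transfected human HepG2 liver cells. Exposure lasted 24 h; gain or loss of signal scored against DMSO.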

The nature of assay [2]: ATG_PBREM_CIS: Attagene CIS-FACTORIAL HepG2 Assay for human Phenobarbital-responsive Enhancer Module (PBREM) (AID 2282955; active = hit-call score of the fitted dose curve at least 0.9, where 1 is the maximum; inactive = score below 0.9). The settings on record: HepG2 PBREM cis-reporter, Attagene multiplexed transcription; actives raise or lower the signal. The method in brief:
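HepG2 cells transiently transfected with multiple cis-regulated reporter transcription units; endogenous factor activity at the PBREM element measured as reporter mRNA 24 h after dosing, via RT-PCR and capillary electrophoresis of fluorescent fragments; bidirectional fitting versus DMSO.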

Assay [3] has as its target Oxysterols receptor LXR-alpha (Homo sapiens) (UniProt Q13133). Description: ATG_LXRa_TRANS: Attagene TRANS-FACTORIAL HepG2 Assay for human Liver X Receptor alpha (LXRa) (AID 2282980). The settings on record: HepG2 Attagene TRANS reporter, LXRa transactivation. The method in brief: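 Transfect HepG2 with GAL4-UAS multiplex reporter constructs (TRANS format, chimeric receptor-GAL4); treat 24 h; extract RNA, reverse-transcribe, PCR-amplify, FAM-label, HpaI-digest; resolve fragments by capillary electrophoresis. Upward response vs DMSO.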

Assay [4] deals with Oxysterols receptor LXR-beta (Homo sapiens) (UniProt P55055). Description: ATG_LXRb_TRANS: Attagene TRANS-FACTORIAL HepG2 Assay for human Liver X Receptor beta (LXRb) (AID 2282981). The conditions noted are these: HepG2 Attagene TRANS GAL4-LXRb reporter, mRNA. The method in brief: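 After 24 h chemical treatment of transfected HepG2 cells carrying exogenous NR-Gal4 chimeras, reporter mRNA was quantified by fluorescent RT-PCR and capillary electrophoresis; activity taken as increase over DMSO controls.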

Assay [5] addresses human Peroxisome Proliferator-activated Receptor alpha (PPARa), PPARA (gene 5465) (UniProt Q07869). Description: ATG_PPARa_TRANS: Attagene TRANS-FACTORIAL HepG2 Assay for human Peroxisome Proliferator-activated Receptor alpha (PPARa) (AID 2283001). The method in brief: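 Reporter transcripts quantified by RT-PCR plus capillary electrophoresis after 24 h treatment, fitted upward relative to DMSO. Cells: human HepG2 transiently carrying multiple GAL4-UAS reporter units driven by NR-Gal4 chimeras.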

In assay [6] the target is human Peroxisome Proliferator-activated Receptor delta (PPARd), PPARD (gene 5467) (UniProt Q03181). Nature of the assay: ATG_PPARd_TRANS: Attagene TRANS-FACTORIAL HepG2 Assay for human Peroxisome Proliferator-activated Receptor delta (PPARd) (AID 2283002). The method in brief: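 Read-out is induced reporter mRNA, quantified by RT-PCR with fluorescent labelling and capillary electrophoresis after 24 h dosing. Cells are HepG2 transiently carrying multiple GAL4-UAS reporter units driven by exogenous NR-GAL4 chimeras; DMSO serves as baseline.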

Assay [7] has as its target Peroxisome proliferator-activated receptor gamma (Homo sapiens) (UniProt P37231). Nature of the assay: ATG_PPARg_TRANS: Attagene TRANS-FACTORIAL HepG2 Assay for human Peroxisome Proliferator-activated Receptor-gamma (PPARg) (AID 2283007). The method in brief: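 HepG2 cells transiently transfected with multiplexed GAL4-UAS reporter units and exogenous chimeric NR-Gal4 proteins; reporter mRNA quantified after 24 h compound exposure by RT-PCR, fluorescent labelling, HpaI digestion and capillary electrophoresis; gain-of-signal fitted versus DMSO baseline.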

Assay [8] has as its target human Thyroid Receptor alpha (THRa1), THRA (gene 7067) (UniProt P10827). Description: ATG_THRa1_TRANS: Attagene TRANS-FACTORIAL HepG2 Assay for human Thyroid Receptor alpha (THRa1) (AID 2283014). The method in brief: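 Reporter transcript induction, read by capillary electrophoresis of 6-FAM-labelled RT-PCR products, reflects activity of a transfected THRa1-Gal4 fusion in HepG2 liver cells. Cells were dosed for 24 h; activity was fitted in the positive direction against DMSO.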

Assay [9] deals with human Vitamin D Receptor (VDR), VDR (gene 7421) (UniProt P11473). Nature of the assay: ATG_VDR_TRANS: Attagene TRANS-FACTORIAL HepG2 Assay for human Vitamin D Receptor (VDR) (AID 2283022). The method in brief: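 Steps: transfect HepG2 with GAL4-UAS-driven reporter constructs; dose compounds 24 h; isolate RNA, reverse-transcribe, PCR-amplify with 6-FAM-labelled primer extension and HpaI digestion; quantify fragments by capillary electrophoresis relative to DMSO.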

A short description of assay [10]: TOX21_p53_BLA_p2_viability: Viability Assessment in the Tox21 HCT-116 p53 Agonism Beta-lactamase Assay, Phase 2 (AID 2283591).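 Note: compound exposure lasted 16 h at 37 °C; actives lower the ATP signal meaning cytotoxicity.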 The method in brief:
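Cytotoxicity readout: CellTiter-Glo ATP luminescence, 30 min at room temperature, after the beta-lactamase read. Cells were HCT116 exposed 16 h at 37C to compounds pin-transferred at 217-fold dilution from DMSO stocks.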

Assay [11] in a line: TOX21_p53_BLA_p4_viability: Viability Assessment in the Tox21 HCT-116 p53 Agonism Beta-lactamase Assay, Phase 4 (AID 2283597).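 Note: hits lower the luminescence signal meaning cytotoxicity.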 The method in brief:
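Readout: ATP luminescence (CellTiter-Glo), measured 30 min after reagent addition at RT. The reagent followed a 2 h CCF4-AM incubation, and the cells had been exposed to compound for 16 h at 37C.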

Assay [12] is described as follows: CCTE_Harrill_HTTr_Apoptosis_MCF7: CCTE's 6-hour Apoptosis Assessment for the High-Throughput Transcriptomics (HTTr) Platform, in MCF-7 cells cultured in DMEM + 10% fetal bovine serum, Harrill Lab (AID 2284011; active = hit-call score of the fitted dose curve at least 0.9, where 1 is the maximum; inactive = score below 0.9). The method in brief:
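MCF-7 (DMEM + 10% FBS), 384-well; 8-pt dilution series, 6 h chemical exposure; caspase-3/7 activation via CellEvent Caspase 3/7 Green, HCI; bidirectional fit vs DMSO.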

Assay [13] can be described thus: ATG_M_32_TRANS: Attagene TRANS-FACTORIAL HepG2 Assay for M32 Transcription Factor (Internal Marker) (AID 2282984).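 Note: transcript level of a background control reporter unit measured by RT-PCR and capillary electrophoresis.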 The settings on record: HepG2 Attagene TRANS M32 internal marker reporter. The method in brief:
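Internal background reporter in transfected HepG2: after 24 h chemical exposure, RNA reverse-transcribed, reporter cDNA amplified, fluorescently labelled and HpaI-cut, then sized by capillary electrophoresis. Gain of signal fitted against DMSO control.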

Assay [14] deals with Nuclear receptor subfamily 4 group A member 2 (Homo sapiens) (UniProt P43354). Description: ATG_NURR1_TRANS: Attagene TRANS-FACTORIAL HepG2 Assay for human Nuclear Receptor Related Protein 1 (NURR1) (AID 2282985). The settings on record: HepG2 Attagene TRANS reporter, mRNA readout. The method in brief: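 Reporter transcript induction, measured by RT-PCR with fluorescent labelling, HpaI digestion and capillary electrophoresis, after 24 hr dosing of human HepG2 cells transiently expressing an exogenous NR-Gal4 fusion with GAL4-UAS-driven reporters; DMSO as baseline.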

The target in assay [15] is Bile acid receptor (Homo sapiens) (UniProt Q96RI1). Nature of the assay: ATG_IR1_CIS: Attagene CIS-FACTORIAL HepG2 Assay for human Nuclear Receptor Subfamily 1 Group H Member 4 (NR1H4), IR1 submotif (AID 2282946; active = hit-call score of the fitted dose curve at least 0.9, where 1 is the maximum; inactive = score below 0.9). The settings on record: IR1 reporter transcription, actives raise or lower the signal. The method in brief:
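HepG2 cells transiently transfected with multiplexed cis-element reporter units read endogenous transcription factor activity. After 24 h compound exposure, reporter mRNA was quantified by RT-PCR, fluorescent labelling, HpaI digestion and capillary electrophoresis; bidirectional fitting versus DMSO baseline.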

Assay [16] can be described thus: ATG_GAL4_TRANS: Attagene TRANS-FACTORIAL HepG2 Assay for GAL4 (Internal Marker) (AID 2282976). The settings on record: HepG2 Attagene TRANS GAL4 internal marker reporter. The method in brief:
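First, HepG2 cells were transfected with reporter units under GAL4-UAS control. Next, they were treated with chemical for 24 h. Finally, RNA was reverse-transcribed, PCR-amplified, FAM-labelled and resolved by capillary electrophoresis, with induction scored against DMSO.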

Assay [17] concerns the target human RAR-related Orphan Receptor beta (RORb), RORB (gene 6096) (UniProt Q92753). Nature of the assay: ATG_RORb_TRANS: Attagene TRANS-FACTORIAL HepG2 Assay for human RAR-related Orphan Receptor beta (RORb) (AID 2283010). The method in brief: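 Transfect HepG2 with multiple GAL4-UAS reporter transcription units; dose chemicals for 24 h; isolate RNA, reverse-transcribe and PCR-amplify reporter sequences; label, digest and resolve fragments by capillary electrophoresis; fit increases relative to DMSO.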

A short description of assay [18]: TOX21_p53_BLA_p3_viability: Viability Assessment in the Tox21 HCT-116 p53 Agonism Beta-lactamase Assay, Phase 3 (AID 2283593).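 Note: cells exposed to compound for 16 h before reading.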 The method in brief:
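Cellular ATP was quantified by CellTiter-Glo luminescence, read after 30 min at room temperature. Beforehand, HCT116 cells (4000/well) received compound 5 h post-seeding, 217-fold diluted from DMSO, then incubated 16 h at 37C.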

Assay [19] has as its target Nuclear receptor subfamily 1 group I member 3 (Homo sapiens) (UniProt Q14994). Nature of the assay: ATG_CAR_TRANS: Attagene TRANS-FACTORIAL HepG2 Assay for human Constitutive Androstane Receptor (CAR) (AID 2282969).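 Note: activators raise reporter mRNA above DMSO so AC50 marks induction.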 The conditions noted are these: HepG2 Attagene TRANS-FACTORIAL CAR reporter. The method in brief: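 Signal is reporter mRNA induction relative to DMSO, measured 24 h after dosing by RT-PCR with fluorescent primer extension and capillary electrophoresis. Human HepG2 liver cells carried transiently transfected chimeric NR-Gal4/GAL4-UAS reporter constructs.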

Assay [20] has as its target Glucocorticoid receptor (Homo sapiens) (UniProt P04150). Nature of the assay: ATG_GR_TRANS: Attagene TRANS-FACTORIAL HepG2 Assay for human Glucocorticoid Receptor (GR) (AID 2282978).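 Note: activators score as hits since higher reporter transcript over DMSO is fitted.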 The conditions noted are these: HepG2 Attagene TRANS GR reporter, mRNA transcription. The method in brief:
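HepG2 cells transiently transfected with multiplexed reporter units in which chimeric NR-GAL4 proteins drive GAL4-UAS reporters; 24 h compound exposure. Reporter mRNA measured by RT-PCR, 6-FAM labelling, HpaI digestion and capillary electrophoresis; gain-of-signal fitted versus DMSO.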

These results are taken from PubChem BioAssay (EPA / NIEHS).

Each structure is given as a SMILES string. Where “and” joins values, the source holds several entries; their conditions need not be identical. Equal entries are not always repeated. Records with an inconclusive call do not appear. Where a structure was tested more than once in an assay, its records may differ in their call. Calls of active or inactive are those of the source. Rule for the calls, unless noted: active = hit-call score of the fitted dose curve at least 0.9, where 1 is the maximum; inconclusive = response in the unintended direction; inactive = score below 0.9.

Chain of Oxysterols receptor LXR-alpha (Homo sapiens) (Q13133 whole entry, looked up, the tested form may be a part): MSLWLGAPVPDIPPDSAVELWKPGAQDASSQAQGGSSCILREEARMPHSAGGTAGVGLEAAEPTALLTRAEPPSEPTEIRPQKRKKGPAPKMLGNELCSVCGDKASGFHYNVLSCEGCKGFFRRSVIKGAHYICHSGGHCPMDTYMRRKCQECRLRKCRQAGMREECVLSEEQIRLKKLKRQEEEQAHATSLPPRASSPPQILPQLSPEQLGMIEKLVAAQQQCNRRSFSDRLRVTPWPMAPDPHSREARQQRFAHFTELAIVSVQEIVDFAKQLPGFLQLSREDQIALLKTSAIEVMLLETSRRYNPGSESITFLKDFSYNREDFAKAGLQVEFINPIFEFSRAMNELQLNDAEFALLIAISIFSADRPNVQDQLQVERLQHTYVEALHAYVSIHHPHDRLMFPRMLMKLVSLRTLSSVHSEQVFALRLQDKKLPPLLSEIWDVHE
Chain of Retinoic acid receptor alpha (Homo sapiens) (P10276 whole entry, looked up): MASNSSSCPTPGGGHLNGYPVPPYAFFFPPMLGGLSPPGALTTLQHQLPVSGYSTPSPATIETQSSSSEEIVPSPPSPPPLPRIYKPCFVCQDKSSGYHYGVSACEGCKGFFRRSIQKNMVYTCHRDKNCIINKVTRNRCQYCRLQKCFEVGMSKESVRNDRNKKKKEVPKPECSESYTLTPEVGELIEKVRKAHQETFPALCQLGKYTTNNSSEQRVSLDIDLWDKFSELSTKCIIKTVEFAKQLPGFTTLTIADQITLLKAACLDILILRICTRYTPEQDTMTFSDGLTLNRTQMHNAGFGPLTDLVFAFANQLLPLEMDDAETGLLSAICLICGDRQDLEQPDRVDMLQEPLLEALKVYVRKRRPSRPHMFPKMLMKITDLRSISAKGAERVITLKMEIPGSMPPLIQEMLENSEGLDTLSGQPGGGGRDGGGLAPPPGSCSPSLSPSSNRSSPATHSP
Chain of Bile acid receptor (Homo sapiens) (Q96RI1 whole entry, looked up): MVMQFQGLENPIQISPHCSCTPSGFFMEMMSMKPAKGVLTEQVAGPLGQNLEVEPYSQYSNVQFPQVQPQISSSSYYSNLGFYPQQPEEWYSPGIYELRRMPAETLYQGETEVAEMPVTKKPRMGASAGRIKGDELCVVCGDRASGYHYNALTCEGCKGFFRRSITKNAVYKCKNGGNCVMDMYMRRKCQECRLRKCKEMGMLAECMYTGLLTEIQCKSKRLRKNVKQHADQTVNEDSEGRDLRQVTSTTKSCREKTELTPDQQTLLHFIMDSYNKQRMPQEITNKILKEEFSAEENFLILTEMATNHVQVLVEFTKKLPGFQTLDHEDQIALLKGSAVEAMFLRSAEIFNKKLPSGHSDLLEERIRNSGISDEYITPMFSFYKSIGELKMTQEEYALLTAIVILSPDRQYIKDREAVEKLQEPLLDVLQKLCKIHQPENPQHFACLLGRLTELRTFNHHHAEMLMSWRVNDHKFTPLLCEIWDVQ
Chain of human Vitamin D Receptor (VDR), VDR (gene 7421) (P11473 whole entry, looked up, the tested form may be a part): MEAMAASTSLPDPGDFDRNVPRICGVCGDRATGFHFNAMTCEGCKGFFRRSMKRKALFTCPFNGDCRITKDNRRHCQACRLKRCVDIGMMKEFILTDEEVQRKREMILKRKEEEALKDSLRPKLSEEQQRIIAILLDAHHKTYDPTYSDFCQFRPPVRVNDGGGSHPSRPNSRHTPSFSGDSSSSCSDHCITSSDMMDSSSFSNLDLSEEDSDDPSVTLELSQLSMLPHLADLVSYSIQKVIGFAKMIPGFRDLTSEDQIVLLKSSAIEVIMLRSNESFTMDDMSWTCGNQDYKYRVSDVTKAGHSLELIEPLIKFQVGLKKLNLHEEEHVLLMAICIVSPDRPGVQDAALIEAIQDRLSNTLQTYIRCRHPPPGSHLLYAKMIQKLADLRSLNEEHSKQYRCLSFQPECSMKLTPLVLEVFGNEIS
Chain of human Peroxisome Proliferator-activated Receptor alpha (PPARa), PPARA (gene 5465) (Q07869 whole entry, looked up, the tested form may be a part): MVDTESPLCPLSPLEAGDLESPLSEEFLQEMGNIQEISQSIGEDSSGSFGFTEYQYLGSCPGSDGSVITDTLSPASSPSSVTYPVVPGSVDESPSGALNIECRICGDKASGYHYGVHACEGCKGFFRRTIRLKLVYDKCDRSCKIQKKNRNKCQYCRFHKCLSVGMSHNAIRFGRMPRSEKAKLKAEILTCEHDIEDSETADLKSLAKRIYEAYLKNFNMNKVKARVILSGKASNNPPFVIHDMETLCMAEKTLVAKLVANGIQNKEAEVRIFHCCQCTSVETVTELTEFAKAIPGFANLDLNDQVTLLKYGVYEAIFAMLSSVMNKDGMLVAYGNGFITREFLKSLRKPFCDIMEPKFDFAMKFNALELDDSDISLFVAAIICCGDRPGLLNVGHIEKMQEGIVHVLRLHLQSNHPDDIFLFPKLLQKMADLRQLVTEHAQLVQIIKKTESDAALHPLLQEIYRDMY
Chain of human Thyroid Receptor alpha (THRa1), THRA (gene 7067) (P10827 whole entry, looked up, the tested form may be a part): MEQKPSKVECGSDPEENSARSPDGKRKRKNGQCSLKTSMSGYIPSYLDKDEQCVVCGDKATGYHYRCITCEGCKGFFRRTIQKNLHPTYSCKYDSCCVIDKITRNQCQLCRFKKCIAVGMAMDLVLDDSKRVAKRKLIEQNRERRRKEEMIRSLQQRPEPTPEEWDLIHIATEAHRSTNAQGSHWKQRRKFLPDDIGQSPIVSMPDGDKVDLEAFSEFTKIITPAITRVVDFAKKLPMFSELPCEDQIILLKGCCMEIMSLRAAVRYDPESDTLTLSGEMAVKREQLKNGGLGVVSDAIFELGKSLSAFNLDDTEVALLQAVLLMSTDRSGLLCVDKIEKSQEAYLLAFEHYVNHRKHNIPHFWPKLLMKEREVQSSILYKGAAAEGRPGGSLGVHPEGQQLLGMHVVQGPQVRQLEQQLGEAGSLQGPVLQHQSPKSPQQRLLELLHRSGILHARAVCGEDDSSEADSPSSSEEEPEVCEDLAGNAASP
Chain of human Peroxisome Proliferator-activated Receptor delta (PPARd), PPARD (gene 5467) (Q03181 whole entry, looked up, the tested form may be a part): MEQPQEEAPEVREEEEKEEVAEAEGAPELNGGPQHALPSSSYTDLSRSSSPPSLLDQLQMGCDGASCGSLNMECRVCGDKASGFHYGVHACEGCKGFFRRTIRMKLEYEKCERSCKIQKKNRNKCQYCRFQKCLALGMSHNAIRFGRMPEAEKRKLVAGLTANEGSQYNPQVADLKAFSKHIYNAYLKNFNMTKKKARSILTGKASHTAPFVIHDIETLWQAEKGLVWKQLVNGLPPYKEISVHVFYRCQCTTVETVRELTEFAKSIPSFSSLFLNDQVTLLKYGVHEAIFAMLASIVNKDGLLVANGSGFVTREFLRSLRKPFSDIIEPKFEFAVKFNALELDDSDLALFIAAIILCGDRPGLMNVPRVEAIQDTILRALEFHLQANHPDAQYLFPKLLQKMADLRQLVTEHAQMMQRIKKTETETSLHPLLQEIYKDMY
Chain of Nuclear receptor subfamily 4 group A member 2 (Homo sapiens) (P43354 whole entry, looked up, the tested form may be a part): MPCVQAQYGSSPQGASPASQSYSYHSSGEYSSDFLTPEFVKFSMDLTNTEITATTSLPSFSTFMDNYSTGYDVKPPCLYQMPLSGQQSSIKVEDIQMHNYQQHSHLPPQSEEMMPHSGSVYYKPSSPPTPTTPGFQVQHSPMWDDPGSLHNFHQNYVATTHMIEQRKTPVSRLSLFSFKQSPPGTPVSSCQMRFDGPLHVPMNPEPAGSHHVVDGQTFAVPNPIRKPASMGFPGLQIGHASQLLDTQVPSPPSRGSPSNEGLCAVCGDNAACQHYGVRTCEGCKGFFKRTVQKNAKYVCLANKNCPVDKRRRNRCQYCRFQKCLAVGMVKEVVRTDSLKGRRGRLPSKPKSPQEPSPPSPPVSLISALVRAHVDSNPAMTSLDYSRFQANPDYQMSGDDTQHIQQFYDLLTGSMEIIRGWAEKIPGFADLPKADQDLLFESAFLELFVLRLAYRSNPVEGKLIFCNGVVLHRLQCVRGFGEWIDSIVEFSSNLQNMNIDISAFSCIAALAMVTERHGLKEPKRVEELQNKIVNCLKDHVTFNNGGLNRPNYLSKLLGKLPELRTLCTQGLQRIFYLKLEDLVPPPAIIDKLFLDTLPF
Chain of Oxysterols receptor LXR-beta (Homo sapiens) (P55055 whole entry, looked up, the tested form may be a part): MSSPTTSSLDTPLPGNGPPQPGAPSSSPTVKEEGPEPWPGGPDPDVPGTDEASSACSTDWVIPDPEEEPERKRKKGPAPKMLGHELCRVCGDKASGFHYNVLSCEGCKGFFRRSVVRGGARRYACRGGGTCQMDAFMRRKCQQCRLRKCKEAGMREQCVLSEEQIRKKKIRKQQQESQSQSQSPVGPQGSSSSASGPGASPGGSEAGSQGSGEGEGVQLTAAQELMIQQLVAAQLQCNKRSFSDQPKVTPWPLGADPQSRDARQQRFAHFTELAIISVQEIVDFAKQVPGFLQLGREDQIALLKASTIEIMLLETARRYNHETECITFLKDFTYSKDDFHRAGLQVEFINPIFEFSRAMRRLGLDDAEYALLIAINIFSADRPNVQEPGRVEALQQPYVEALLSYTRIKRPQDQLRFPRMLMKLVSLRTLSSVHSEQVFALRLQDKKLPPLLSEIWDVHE
Chain of Peroxisome proliferator-activated receptor gamma (Homo sapiens) (P37231 whole entry, looked up, the tested form may be a part): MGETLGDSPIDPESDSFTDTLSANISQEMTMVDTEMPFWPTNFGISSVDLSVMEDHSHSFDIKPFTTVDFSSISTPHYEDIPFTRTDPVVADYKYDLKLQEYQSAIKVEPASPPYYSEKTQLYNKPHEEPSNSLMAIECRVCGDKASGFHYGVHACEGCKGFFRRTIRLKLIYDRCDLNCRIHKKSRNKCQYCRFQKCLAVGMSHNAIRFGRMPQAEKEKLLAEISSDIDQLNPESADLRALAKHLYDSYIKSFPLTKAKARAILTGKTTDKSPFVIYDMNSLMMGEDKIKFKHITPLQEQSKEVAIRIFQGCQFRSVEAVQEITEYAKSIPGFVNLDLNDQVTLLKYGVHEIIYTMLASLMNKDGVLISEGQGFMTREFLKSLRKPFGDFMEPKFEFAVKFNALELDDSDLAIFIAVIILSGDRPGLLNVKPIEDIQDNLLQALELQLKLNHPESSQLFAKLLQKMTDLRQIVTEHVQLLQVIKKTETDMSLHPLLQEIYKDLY

For the compound `O=C1Nc2ccc(Cl)cc2C(c2ccccc2)=NC1O` (configuration not stated), the result in [1], in assay [2], in assay [3], in assay [4], in assay [5] and in [6] was inactive. Besides, the result in assay [7], in [8], in [9], in [10], in assay [11] and in [12] was inactive.
For `CCOP(O)OCC`, the call in [1], in assay [13], in [14], in assay [6], in assay [8] and in assay [9] was inactive.
One may read the AC50 as the concentration giving half of the maximal activity seen. Consider `CC(=O)c1cc2c(cc1C)C(C)(C)C(C)CC2(C)C` (configuration not stated), for which the AC50 in assay [15] was 179 µM (active). Moreover, the result in [2], in [16], in assay [4], in assay [13], in assay [6] and in assay [8] was inactive. The result in [9], in [10] and in assay [12] was inactive.
`CC(C)(C)C(=O)CCl`: the outcome in assay [3], in assay [5], in [6], in [17], in assay [10] and in assay [18] was inactive. Besides, the compound was called inactive in [11] and in assay [12]. The AC50 in assay [14] is 135 µM (active).
Turning to `Cc1ccc(N(SC(F)(Cl)Cl)S(=O)(=O)N(C)C)cc1`, the result in assay [1], in assay [15], in assay [3], in assay [13], in [14] and in [6] was inactive. Moreover, the call in [7], in assay [8], in assay [9], in assay [10] and in [12] was inactive. Also, in assay [11], the AC50 is 87.1 µM (active).
In the case of `c1ccc(Nc2ccc3ccccc3c2)cc1`, the call in [1], in assay [15], in assay [19], in [20], in assay [4] and in assay [14] was inactive. In addition, the compound was classed as inactive in [5], in assay [6], in assay [8], in assay [10] and in assay [18]. The AC50 in [10] is 63.2 µM (active); in assay [11] it was 73.9 µM (active) and 83 µM (active).
